The source made the active and inactive calls. How the source made its calls: active means hit-call score of the fitted dose curve at least 0.9, where 1 is the maximum; inactive means score below 0.9.

What all share (settings): mRNA level, 48 h; actives raise or lower the signal
Read-out in assay [1]: Cytochrome P450 7A1 (Homo sapiens) (UniProt P22680)
The assay can be described thus: LTEA_HepaRG_CYP7A1: Life Technologies and Expression Analysis (LTEA) Assay for Cytochrome P450 7A1 (CYP7A1) using HepaRG (AID 2283496). In short, it runs like this: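 HepaRG cells plated 48 h, then switched to serum-free induction medium and exposed in duplicate for 48 h to 8-point half-log series from 100 uM in 0.5% DMSO. CYP7A1 mRNA by qRT-PCR (TaqMan), normalized to ACTB/GAPDH/POLR2A; bidirectional fit versus DMSO.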

Read-out in assay [2]: Glutathione S-Transferase (GSTA2), GSTA2 (gene 2939)
The assay can be described thus: LTEA_HepaRG_GSTA2: Life Technologies and Expression Analysis (LTEA) Assay for Glutathione S-Transferase (GSTA2) using HepaRG (AID 2283497). The procedure, abridged:
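Human HepaRG cells, plated 48 h, then exposed in serum-free induction medium for 48 h to eight half-log concentrations up to 100 uM in 0.5% DMSO, duplicate. GSTA2 mRNA by qRT-PCR, normalized to ACTB/GAPDH/POLR2A; bidirectional fit versus DMSO.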

Read-out in assay [3]: Glutamate-cysteine ligase catalytic (GCLC), GCLC (gene 2729)
The assay can be described thus: LTEA_HepaRG_GCLC: Life Technologies and Expression Analysis (LTEA) Assay for Glutamate-cysteine ligase catalytic (GCLC) using HepaRG (AID 2283498). In short, it runs like this: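 Differentiated human HepaRG cells, plated 48 h then switched to serum-free induction medium, were exposed in duplicate for 48 h to 8 half-log concentrations topping at 100 uM in 0.5% DMSO. GCLC mRNA was quantified by qRT-PCR against ACTB, GAPDH and POLR2A.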

Read-out in assay [4]: Glutamate-cysteine ligase regulatory (GCLM), GCLM (gene 2730)
The assay can be described thus: LTEA_HepaRG_GCLM: Life Technologies and Expression Analysis (LTEA) Assay for Glutamate-cysteine ligase regulatory (GCLM) using HepaRG (AID 2283500). The procedure, abridged:
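Differentiated HepaRG cells exposed 48 h in serum-free induction medium to eight half-log concentrations up to 100 uM (0.5% DMSO). GCLM mRNA by TaqMan qRT-PCR, normalized to ACTB, GAPDH and POLR2A; bidirectional fit versus DMSO.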

Read-out in assay [5]: Glutathione S-transferase M3 (GSTM3), GSTM3 (gene 2947)
The assay can be described thus: LTEA_HepaRG_GSTM3: Life Technologies and Expression Analysis (LTEA) Assay for Glutathione S-transferase M3 (GSTM3) using HepaRG (AID 2283501). In short, it runs like this:
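Differentiated human HepaRG cells were exposed in duplicate for 48 h in serum-free induction medium, 8 points from 100 uM top in half-log steps, 0.5% DMSO. GSTM3 mRNA was measured by TaqMan qRT-PCR, normalized to ACTB, GAPDH and POLR2A; bidirectional fit versus DMSO.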

Read-out in assay [6]: Heat shock 70 kDa protein 1 (HSPA1A), gene 3303
Briefly: LTEA_HepaRG_HSPA1A: Life Technologies and Expression Analysis (LTEA) Assay for Heat shock 70 kDa protein 1 (HSPA1A) using HepaRG (AID 2283502). In short, it runs like this:
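Human HepaRG cells in serum-free induction medium were exposed in duplicate for 48 h to 8 half-log concentrations, highest 100 uM, in 0.5% DMSO. HSPA1A mRNA read by TaqMan qRT-PCR, normalized to ACTB, GAPDH, POLR2A, fitted bidirectionally against DMSO.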

Read-out in assay [7]: Hypoxia-inducible factor 1-alpha (Homo sapiens) (UniProt Q16665)
The assay can be described thus: LTEA_HepaRG_HIF1A: Life Technologies and Expression Analysis (LTEA) Assay for Hypoxia-inducible factor 1 (HIF1A) Trancription factor using HepaRG (AID 2283503). In short, it runs like this:
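Differentiated HepaRG cells in serum-free induction medium exposed 48 h, in duplicate, to 8-point half-log series from 100 uM in 0.5% DMSO. HIF1A mRNA measured by TaqMan qRT-PCR, normalized to ACTB/GAPDH/POLR2A, fitted bidirectionally versus DMSO.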

Read-out in assay [8]: 3-Hydroxy-3-Methylglutaryl-CoA Synthase 2 (HMGCS2), HMGCS2 (gene 3158)
Briefly: LTEA_HepaRG_HMGCS2: Life Technologies and Expression Analysis (LTEA) Assay for 3-Hydroxy-3-Methylglutaryl-CoA Synthase 2 (HMGCS2) using HepaRG (AID 2283504). The procedure, abridged: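 Human HepaRG cells in serum-free induction medium were exposed in duplicate for 48 h to 8-point half-log series from 100 uM top in 0.5% DMSO. HMGCS2 mRNA measured by TaqMan qRT-PCR, normalised to ACTB, GAPDH, POLR2A; bidirectional fit versus DMSO.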

Read-out in the next assay: HGF (gene 3082)
The assay can be described thus: LTEA_HepaRG_HGF: Life Technologies and Expression Analysis (LTEA) Assay for Hepatocyte Growth Facto (HGF) using HepaRG (AID 2283505). In short, it runs like this:
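Differentiated HepaRG cells in serum-free induction medium exposed 48 h in duplicate, 8 half-log concentrations from 100 uM in 0.5% DMSO. HGF mRNA by qRT-PCR, normalised to ACTB, GAPDH, POLR2A; bidirectional fitting.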

Read-out in assay [9]: growth arrest and DNA damage 45 (GADD45G), GADD45G (gene 10912)
Briefly: LTEA_HepaRG_GADD45G: Life Technologies and Expression Analysis (LTEA) Assay for growth arrest and DNA damage 45 (GADD45G) using HepaRG (AID 2283499). In short, it runs like this: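 Differentiated human HepaRG cells, 48 h post-plating, exposed 48 h in serum-free induction medium to 8 half-log concentrations (top 100 uM, 0.5% DMSO) in duplicate. GADD45G mRNA measured by Fluidigm TaqMan qRT-PCR, normalized to ACTB, GAPDH, POLR2A; bidirectional fit versus DMSO.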

Hypoxia-inducible factor 1-alpha (Homo sapiens), sequence (Q16665 whole entry, looked up): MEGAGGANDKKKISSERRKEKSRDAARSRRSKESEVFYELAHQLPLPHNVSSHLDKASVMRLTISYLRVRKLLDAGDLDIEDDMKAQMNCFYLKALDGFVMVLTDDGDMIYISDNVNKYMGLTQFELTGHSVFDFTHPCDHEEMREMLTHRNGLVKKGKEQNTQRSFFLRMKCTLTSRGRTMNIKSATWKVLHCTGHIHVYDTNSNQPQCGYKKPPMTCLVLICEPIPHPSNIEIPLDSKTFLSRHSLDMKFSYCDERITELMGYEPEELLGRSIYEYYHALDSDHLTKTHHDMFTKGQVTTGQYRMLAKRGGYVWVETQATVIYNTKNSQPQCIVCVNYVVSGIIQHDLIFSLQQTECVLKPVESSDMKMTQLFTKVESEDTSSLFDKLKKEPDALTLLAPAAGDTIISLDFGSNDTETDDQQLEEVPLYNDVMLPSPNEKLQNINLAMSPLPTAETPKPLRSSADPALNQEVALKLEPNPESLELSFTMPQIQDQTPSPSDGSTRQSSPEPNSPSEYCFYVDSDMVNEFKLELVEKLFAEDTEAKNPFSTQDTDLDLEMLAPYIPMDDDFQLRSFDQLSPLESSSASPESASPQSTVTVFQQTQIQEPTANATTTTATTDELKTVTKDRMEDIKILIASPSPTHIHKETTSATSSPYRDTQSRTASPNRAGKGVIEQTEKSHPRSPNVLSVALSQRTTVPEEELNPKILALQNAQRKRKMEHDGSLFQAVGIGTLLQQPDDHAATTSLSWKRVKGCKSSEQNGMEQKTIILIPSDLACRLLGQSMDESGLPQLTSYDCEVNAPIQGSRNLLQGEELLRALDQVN

Regarding `C=CCOC(=O)c1ccccc1C(=O)OCC=C`, the call in assay [1], in assay [2], in assay [3], in assay [4], in assay [5] and in assay [6] was inactive. The outcome (in assay [7]; in assay [8]; with HGF (gene 3082)) was inactive.

In the case of `CCCCCCOCCO`, the molecule was called inactive in [1], in assay [2], in assay [3], in assay [9], in assay [4] and in assay [5]. Also, the result (in assay [6]; in assay [7]; in assay [8]; in the assay with HGF (gene 3082)) was inactive.

One may read the AC50 as the concentration at which the activity in the assay is half-maximal. Take `CNCc1cc(F)ccc1Oc1ccc(Cl)c(Cl)c1`: the AC50 in assay [1] is 85.1 µM (active); in assay [2], 92.7 µM (active); in assay [6], 78.4 µM (active); in assay [8] it was 88.6 µM (active); in the assay with HGF (gene 3082), 86.6 µM (active). Besides, the call in assay [3], in assay [9], in [4], in assay [5] and in assay [7] was inactive.

On to `COc1cc(-c2nc(NC(=O)c3cc4cc(C)cc(C)c4n3CC(=O)O)sc2CCC2CCCCC2)c(OC)cc1Cl`, for which the AC50 in assay [1] was 4.44 µM (active); in [2], 7.06 µM (active); in assay [3], 14 µM (active); in assay [9], 3.17 µM (active); in [4] it was 19.4 µM (active); in [5], 3.86 µM (active). The AC50 was 11.1 µM (active) in assay [6], 11 µM (active) in [7], 6.61 µM (active) in assay [8] and 6.32 µM (active) in the assay with HGF (gene 3082).

As to `CCOC(=O)CCC(=O)OCC`, the result in assay [1], in assay [2], in assay [3], in assay [9], in assay [4] and in assay [7] was inactive. Besides, the outcome (in assay [8]; in the assay with HGF (gene 3082)) was inactive. Also, the AC50 in [5] is 83.4 µM (active); in assay [6], 88.6 µM (active).

For `CCCCCCCCCCC`, the outcome in assay [1], in assay [2], in assay [3], in [4], in assay [5] and in assay [6] was inactive. Moreover, the result (in [7]; in assay [8]; in the assay with HGF (gene 3082)) was inactive.

As for `C=CCc1ccc(O)c(OC)c1`, the molecule was classed as inactive in assay [1], in assay [2], in assay [3], in assay [9], in assay [4] and in [5]. Moreover, the result (in assay [6]; in [7]; in [8]; with HGF (gene 3082)) was inactive.

On to `CN[C@H]1CC[C@@H](c2ccc(Cl)c(Cl)c2)c2ccc(S(N)(=O)=O)cc21`, for which the AC50 is 12.2 µM (active) in assay [1], 71.1 µM (active) in [9], 72.1 µM (active) in assay [6] and 50 µM (active) in assay [8]. The call (in [2]; in [3]; in assay [4]; in assay [5]; in assay [7]; in the assay with HGF (gene 3082)) was inactive.

With `CCCCCCCCCCCC(=O)OC`, the molecule was called inactive in assay [1], in assay [2], in [3], in [4], in [5] and in assay [6]. Further, the call (in assay [7]; in assay [8]; with HGF (gene 3082)) was inactive.

As to `CCNc1cccc(C)c1`, the outcome in [1], in [2], in assay [3], in [9], in [4] and in assay [5] was inactive. Moreover, the molecule was classed as inactive (in assay [6]; in [7]; in assay [8]; with HGF (gene 3082)).

Regarding `CCCCOC(=O)CCCCCCCCC(=O)OCCCC`, the molecule was called inactive in assay [1], in assay [2], in assay [3], in [4], in assay [5] and in [6]. Besides, the result (in [7]; in [8]; with HGF (gene 3082)) was inactive.

`CC(CO)OC(C)CO` (centres undefined) (tested in a mixture with another compound): the call in assay [1], in [2], in assay [3], in [9], in assay [4] and in [5] was inactive. In addition, the molecule was classed as inactive (in assay [6]; in assay [7]; in assay [8]; with HGF (gene 3082)).

In the case of `Nc1nc(N)c2nc(CNc3ccc(C(=O)N[C@@H](CCC(=O)O)C(=O)O)cc3)cnc2n1`, the AC50 is 0.162 µM (active) in assay [1] and 0.12 µM (active) in assay [2]. The result in [3], in assay [9], in assay [4], in [5], in assay [6] and in [8] was inactive. In addition, the outcome with HGF (gene 3082) was inactive.

For `Cc1ccc(C(C)C)c(O)c1`, the outcome in [1], in assay [2], in assay [3], in assay [9], in [4] and in assay [5] was inactive. Moreover, the result (in assay [6]; in [7]; in assay [8]; with HGF (gene 3082)) was inactive.

Turning to `CCCCCC(=O)O`, the call in assay [1], in assay [2], in assay [3], in [9], in assay [4] and in [5] was inactive. In addition, the result (in assay [6]; in assay [7]; in assay [8]; with HGF (gene 3082)) was inactive.

Regarding `CCCCc1ccc2c(n1)[C@@H](c1ccc(OC)cc1C[C@H](C)C(=O)O)[C@H](C(=O)O)[C@H]2c1ccc2c(c1)OCO2`, the outcome in assay [1], in [2], in assay [3], in [4], in [5] and in assay [6] was inactive. Also, the outcome (in assay [7]; in [8]; with HGF (gene 3082)) was inactive.

For the molecule `O=[N+]([O-])C(CO)(CO)CO`, the molecule was called inactive in assay [1], in assay [2], in [3], in assay [4], in [5] and in assay [6]. Further, the molecule was classed as inactive (in assay [7]; in assay [8]; with HGF (gene 3082)).

Consider `Cc1ccc(C)c(C)c1`, for which the outcome in [1], in assay [2], in assay [3], in [4], in [5] and in [6] was inactive. For the same molecule, the call (in [7]; in assay [8]; with HGF (gene 3082)) was inactive.

Consider `O=C(OCCCCCOC(=O)c1ccccc1)c1ccccc1`, for which the outcome in assay [1], in [2], in assay [6], in assay [7] and in assay [8] was inactive. For the same molecule, the AC50 in assay [3] was 0.543 µM (active); in assay [4] it was 1.57 µM (active); in [5], 1.62 µM (active); with HGF (gene 3082) it was 2.12 µM (active).

On to `NCCO`, for which the result in [1], in assay [2], in [3], in assay [4], in assay [5] and in assay [6] was inactive. Moreover, the molecule was classed as inactive (in [7]; in assay [8]; with HGF (gene 3082)).

As for `CCCCCCC(=O)OCC`, the call in assay [1], in assay [2], in [3], in assay [4], in [5] and in assay [6] was inactive. The result (in [7]; in assay [8]; with HGF (gene 3082)) was inactive.

Source of the values: PubChem BioAssay (EPA / NIEHS).
